Measurements published in PubChem BioAssay (NCATS).
“And” between values parts separate entries of the source, which are not always exact repeats. Equal entries are not always repeated. Records with an inconclusive call do not appear. The source made the active and inactive calls. Unless noted, calls come from the whole dose curve; as a rule, active = well fitted curve in the direction sought with a large enough effect; inconclusive = small, poorly fitted or top-dose-only effect, or another doubt; inactive = no such curve, though single readings can be large; an effect the other way counts as inactive or inconclusive.

Legend:
[1] = Cell Viability - HepG2 (AID 433; calls by dose curve;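 note: potency is the fitted concentration of half-maximal effect; cells exposed to compound for 40 hours; potency for ATP loss meaning cytotoxicity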); details: qHTS
In short: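 HepG2 cells, 1500 per well, treated 40 hr at 37 °C in complete medium; viability from intracellular ATP by CellTiter-Glo luminescence. Normalized to DMSO and 100 uM tamoxifen; AC50 from Hill fit of qHTS concentration-response.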

[2] = Cell Viability - HUV-EC-C (AID 542); details: HUV-EC-C endothelial cell viability, qHTS; series mostly up to 92.2 µM;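 note: cells exposed to compound for 40 hours; nearly all actives have a fitted effect of over 35% in size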; note: potency is the fitted concentration of half-maximal effect; for activity change, negative = cytotoxicity: % is set by controls: 0 for no effect and ±100 for the full control effect
In short: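 Decrease in cellular ATP, quantified by luciferase luminescence, reflects toxicity in normal human vascular endothelial HUV-EC-C cells given compound for 40 hr in complete culture medium. Values are AC50s from concentration-response curves.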

[3] = Cellular Toxicity (caspase-3) Jurkat (AID 655); details: Jurkat caspase-3 activation, luminescence; caspase-3 activation: at 92.2 µM (top of the series), DMSO = 0%, tamoxifen = 100%;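 note: cells exposed to compound for 16 h at 37 °C before reading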; note: potency is the fitted concentration of half-maximal effect
In short: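 Jurkat cells (5000/well) in complete medium exposed 16 h at 37 C; caspase-3/7 activity read by Caspase-Glo luminescence after 20 min at room temperature. Normalized to DMSO and 100 uM tamoxifen; AC50 from Hill fits.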

[4] = Cellular Toxicity (caspase-3) NIH 3T3 (AID 666); details: NIH 3T3 caspase-3 activation, apoptosis/toxicity, 0% DMSO, 100% is 100 µM tamoxifen; series mostly up to 92.2 µM;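 note: caspase signal read after 16 h compound exposure; 0% = DMSO basal and 100% = 100 µM tamoxifen stimulation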
In short: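 Concentration-response qHTS in NIH 3T3 mouse fibroblasts scores caspase-3/7 activation as rising luminescence after 16 hr compound exposure. Signals are scaled between DMSO-only and 100 uM tamoxifen.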

[5] = Cell Viability - LYMP1-002 - Assay at 16 hr (AID 948); details: LYMP1-002 lymphoblastoid cell viability; series mostly up to 92.2 µM; note: potency is the fitted concentration of half-maximal effect;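 for activity change, negative = cytotoxicity: 0% = DMSO alone and full effect = 92 µM tetraoctylammonium bromide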
In short: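 LYMP1-002 human lymphoblastoid cells, 2500/well, were treated with compounds for 16 hr at 37 C in complete medium. Viability was read as intracellular ATP by CellTiter-Glo luminescence, and AC50 was derived from a Hill fit to concentration-response data.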

[6] = Cell Viability - LYMP2-011 (AID 969); details: LYMP2-011 lymphoblastoid cells viability; series mostly up to 92.2 µM; note: nearly all actives have a fitted effect of over 60% in size; note: potency is the fitted concentration of half-maximal effect
In short: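 Acute toxicity is scored as a concentration-dependent drop in intracellular ATP of a human lymphoblastoid line after 24 hr treatment. Values are AC50s modeled with the Hill equation.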

[7] = Cell Viability - LYMP2-013 (AID 970); details: LYMP2-013 lymphoblastoid cells viability; series mostly up to 92.2 µM; note: nearly all actives have a fitted effect of over 55% in size; note: potency is the fitted concentration of half-maximal effect
In short: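 Acute toxicity was measured in human lymphoblastoid cells (2500/well) exposed to compound titrations for 24 hr, with ATP luminescence (CellTiter-Glo) as read-out and AC50 fitted by Hill equation.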

[8] = Cell Viability - LYMP2-023 (AID 975); details: LYMP2-023 lymphoblastoid cell viability; series mostly up to 92.2 µM;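 note: cells exposed to compound for 24 hours at 37 °C; nearly all actives have a fitted effect of over 55% in size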; note: potency is the fitted concentration of half-maximal effect;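 for activity change, negative = cytotoxicity: cellular ATP measured by luciferase luminescence as viability proxy; plate controls were DMSO only for no effect and 92 µM tetraoctylammonium bromide control for full effect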
In short: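 Concentration-dependent drop in intracellular ATP measures acute cytotoxicity in a human lymphoblastoid line treated for 24 hours in complete culture medium. AC50 values are taken from Hill-equation fits of qHTS data.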

[9] = Cell Viability - LYMP2-025 (AID 976); details: LYMP2-025 lymphoblastoid cell viability; series mostly up to 92.2 µM; note: potency is the fitted concentration of half-maximal effect;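 for activity change, negative = cytotoxicity: plate controls were DMSO only for no effect and tetraoctylammonium bromide control for full effect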
In short: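 In qHTS format, LYMP2-025 lymphoblastoid cells in complete culture medium received compound for 24 hr; ATP-based CellTiter-Glo signal gave viability, with AC50 derived by Hill equation.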

[10] = Cell Viability - LYMP2-007 (AID 979); details: LYMP2-007 lymphoblastoid cell viability; series mostly up to 92.2 µM;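 note: cells exposed to compound for 24 h before reading; nearly all actives have a fitted effect of over 60% in size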; note: potency is the fitted concentration of half-maximal effect;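 for activity change, negative = cytotoxicity: 0% = DMSO only and the negative end = 92 µM tetraoctylammonium bromide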
In short: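 Acute toxicity is scored as a concentration-dependent fall in intracellular ATP in human lymphoblastoid cells treated 24 hr at 37 C, measured by luciferase luminescence; Hill-equation modelling yields AC50.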

[11] = Cell Viability - LYMP2-008 (AID 980); details: LYMP2-008 lymphoblastoid cell viability, qHTS; series mostly up to 92.2 µM; note: nearly all actives have a fitted effect of over 60% in size; note: potency is the fitted concentration of half-maximal effect; for activity change, negative = cytotoxicity: % is set by controls: 0 for no effect and ±100 for the full control effect
In short: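 Acute cytotoxicity is scored as concentration-dependent loss of cellular ATP in a human lymphoblastoid line after 24 hr treatment at 37 C. ATP is quantified by luciferase luminescence.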

[12] = Cell Viability - LYMP2-014 (AID 983); details: LYMP2-014 lymphoblastoid cells, viability qHTS; series mostly up to 92.2 µM; note: nearly all actives have a fitted effect of over 50% in size; note: potency is the fitted concentration of half-maximal effect;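 for activity change, negative = cytotoxicity: plate controls were DMSO only for no effect and 92 µM tetraoctylammonium bromide for full effect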
In short: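 Decrease in intracellular ATP after 24 hr treatment at 37 C, measured by luciferase luminescence, indicated cytotoxicity. Concentration-response data were fitted with the standard Hill equation to give AC50.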

[13] = Cell Viability - LYMP2-016 (AID 984); details: LYMP2-016 lymphoblastoid cell viability, qHTS; series mostly up to 92.2 µM;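 note: cells exposed to compound for 24 hours at 37 °C; nearly all actives have a fitted effect of over 55% in size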; note: potency is the fitted concentration of half-maximal effect; for activity change, negative = cytotoxicity: % is set by controls: 0 for no effect and ±100 for the full control effect
In short: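 Human lymphoblastoid LYMP2-016 cells, 2500 per well, treated with compounds for 24 h at 37 C. Viability read as intracellular ATP by CellTiter-Glo luminescence after 30 min at room temperature; AC50 from Hill fits of concentration-response.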

[14] = Cell Viability - LYMP2-018 (AID 985); details: LYMP2-018 lymphoblastoid cells, viability (qHTS); series mostly up to 92.2 µM;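 note: compound exposure lasted 24 hr at 37 °C; nearly all actives have a fitted effect of over 50% in size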; note: potency is the fitted concentration of half-maximal effect;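 for activity change, negative = cytotoxicity: plate controls were DMSO only for no effect and tetraoctylammonium bromide at 92 µM for full effect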
In short: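 Acute cytotoxicity is scored as a concentration-dependent drop in intracellular ATP after 24 hr exposure of the lymphoblastoid line in complete culture medium, measured by luciferase luminescence. Potency is expressed as AC50 from Hill modelling.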

[15] = Cell Viability - LYMP2-026 (AID 989); details: LYMP2-026 lymphoblastoid cell viability, qHTS; series mostly up to 92.2 µM; note: nearly all actives have a fitted effect of over 50% in size; note: potency is the fitted concentration of half-maximal effect
In short: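 Concentration-dependent loss of intracellular ATP in human lymphoblastoid cells after 24 hr at 37 C, quantified by luciferase luminescence. AC50 derived from standard Hill equation.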

[16] = Cell Viability - LYMP1-002 - Assay at 40 hr (AID 994); details: LYMP1-002 lymphoblastoid cell viability; series mostly up to 92.2 µM; note: nearly all actives have a fitted effect of over 60% in size; note: potency is the fitted concentration of half-maximal effect
In short: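 Viability in the human lymphoblastoid line was measured as intracellular ATP via CellTiter-Glo after 40 hr compound exposure. Tetraoctylammonium bromide served as positive control.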

[17] = qHTS assay for cell viability of HEK293 cells (AID 743288); details: ATP luminescence (CellTiter-Glo), 18 h; max response: active compounds read low; note: % is set by controls: 0 for no effect and ±100 for the full control effect; nearly all actives have a fitted effect of over 50% in size
In short: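 Parental HEK293 cells, 2,000 per well, preincubated at least 5 h at 37 C, then exposed to compounds in DMSO for 18 h at 37 C. Viability by CellTiter-Glo ATP luminescence after 30 min at room temperature.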

[18] = MultiTox-Fluor Cytotoxicity Assay - LYMP1-002 - Live Cells (AID 955); details: LYMP1-002 lymphoblastoid live-cell protease fluorescence viability; series mostly up to 46.1 µM;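 note: cells exposed to compound for 16 hours; % is set by controls: 0 for no effect and ±100 for the full control effect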
In short: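 Cytotoxicity in the human lymphoblastoid line LYMP1-002 is measured as loss of live-cell protease activity after 16 h treatment in complete culture medium. AC50 is derived from Hill-equation fits of qHTS concentration-response data.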

[19] = Cell Viability - BJ (AID 421; calls by dose curve;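 note: potency is the fitted concentration of half-maximal effect; cells exposed to compound for 40 hours at 37 °C before readout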); details: BJ fibroblast viability, qHTS
In short: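 Quantitative HTS: ATP depletion in BJ cells after 40 hr compound exposure in complete culture medium, detected with CellTiter-Glo; AC50 from standard Hill fits.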

[20] = Cell Viability - Mesenchymal (AID 546); details: mesenchymal cells viability, qHTS; activity change, negative = cytotoxicity: at 91.7 µM (top of the series);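 note: cells exposed to compound for 40 hours before reading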
In short: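 Normal human renal glomerulus-derived kidney mesenchymal cells, 1000 per well in complete medium, were treated with compounds for 40 hr at 37 °C. Viability was read as intracellular ATP by CellTiter-Glo luminescence; AC50 values came from Hill-equation fits of qHTS concentration-response data.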

C=CC(=O)OCCCCCCOC(=O)C=C
inactive: Potency [1] > 92 µM | Potency [2] | Potency [3] | outcome [4] | max response [17] -28.7% and -17.5%
active: Potency [5] 39.8 µM | Potency [6] 39.8 µM | Potency [7] 39.8 µM | Potency [8] 39.8 µM | Potency [9] 50.1 µM | Potency [10] 39.8 µM | Potency [11] 50.1 µM | Potency [12] 50.1 µM | Potency [13] 39.8 µM | Potency [14] 39.8 µM | Potency [15] 39.8 µM | Potency [16] 39.8 µM

Cc1cc(-c2ccc(N=Nc3cc(S(=O)(=O)O)c4ccccc4c3N)c(C)c2)ccc1N=Nc1cc(S(=O)(=O)O)c2ccccc2c1N
active: Potency [2] 25.1 µM
inactive: Potency [3] | outcome [4] | outcome [18] | Potency [15]

Nc1ccccc1O
active: Potency [3] 25.1 µM
inactive: Potency [19] > 92 µM | Potency [1] > 92 µM | Potency [2] | Potency [20] | outcome [4] | Potency [5] | outcome [18] | Potency [6] | Potency [7] | Potency [8] | Potency [9] | Potency [10] | Potency [11] | Potency [12] | Potency [13] | Potency [14] | Potency [15] | Potency [16] | max response [17] -3.09%

O=C(OCC1CO1)C1CCCCC1C(=O)OCC1CO1 (stereo unspecified)
inactive: Potency [19] > 92 µM | Potency [1] > 92 µM | Potency [2] | Potency [20] | outcome [4] | Potency [5] | outcome [18] | Potency [9] | max response [17] -26.2%
active: Potency [10] 50.1 µM | Potency [14] 39.8 µM | Potency [16] 39.8 µM

CC(C)(C)C(=O)C1C(=O)c2ccccc2C1=O
inactive: Potency [19] > 92 µM | Potency [2] | Potency [20] | Potency [3] | outcome [4] | Potency [5] | outcome [18] | Potency [6] | Potency [7] | Potency [8] | Potency [9] | Potency [10] | Potency [12] | Potency [13] | Potency [14] | Potency [15] | Potency [16] | max response [17] -22.9%

O=C1c2ccccc2C(=O)C1(O)O
inactive: Potency [1] > 92 µM | Potency [2] | Potency [20] | outcome [4] | Potency [5] | outcome [18] | Potency [6] | Potency [8] | Potency [9] | Potency [10] | Potency [11] | Potency [12] | Potency [13] | Potency [14] | Potency [15] | Potency [16] | max response [17] -12.1%
active: Potency [3] 31.6 µM

O=CC(=O)c1ccccc1
inactive: Potency [19] > 92 µM | Potency [1] > 92 µM | Potency [2] | Potency [20] | Potency [3] | outcome [4] | Potency [5] | outcome [18] | Potency [6] | Potency [7] | Potency [8] | Potency [9] | Potency [12] | Potency [13] | Potency [16] | max response [17] -4.94%

O=C(O)c1ccc([N+](=O)[O-])cc1
active: caspase-3 activation [3] 85.2%
inactive: Potency [19] > 92 µM | Potency [1] > 92 µM | Potency [2] | Potency [20] | outcome [4] | Potency [5] | outcome [18] | Potency [6] | Potency [7] | Potency [8] | Potency [9] | Potency [10] | Potency [11] | Potency [12] | Potency [13] | Potency [14] | Potency [15] | Potency [16] | max response [17] -3.6% and -1.43%
